Assay [1] concerns Plasmodium falciparum. In words: GSK_TCMDC: Inhibition of Plasmodium falciparum 3D7 in whole red blood cells, using parasite LDH activity as an index of growth. Test compounds present at 2uM. The assay is classed as functional.
The subject of assay [2] is Plasmodium falciparum. The experiment in a line: GSK_TCMDC: Inhibition of Plasmodium falciparum Dd2 in whole red blood cells, using parasite LDH activity as an index of growth. Test compounds present at 2uM. It counts as functional.

Structures are written as SMILES.

In general, Inhibition refers to the drop in the measured response relative to a control, in per cent. A low value points to a weak effect. Turning to `Cc1ccc2ccncc2c1N`, the Inhibition in assay [1] is given as 96%; in assay [2] it was 4%.

With `Cc1nc(C)c(-c2ccc(Oc3cc(Cl)cc(Cl)c3)cc2)c(O)c1Cl`, the Inhibition in assay [1] and in assay [2] was 96% throughout.

Take `CCOc1cc2ncnc(Nc3ccc(OCc4ccccc4OC)c(OC)c3)c2cc1OCC.Cl`: the Inhibition is 97% in assay [1] and 52% in assay [2].

For the compound `Cl.Nc1ccncc1C(=O)NCCCCN1CCN(c2nsc3ccccc23)CC1`, the Inhibition in assay [1] worked out at 100%; in assay [2], 9%.

For the compound `COc1cc(Cc2cnc(N)nc2N)cc(OCCCCc2ccc([N+](=O)[O-])cc2)c1OC`, the results for the Inhibition in assay [1] and in assay [2] were 88% and 4%, respectively.

As to `Cc1[nH]c(C)c(-c2ccc(Oc3cccc(C(F)(F)F)c3)cc2)c(=O)c1Br`, the values for the Inhibition in assay [1] and in assay [2] were 99% and 97%, respectively.

Turning to `CCCCCCOc1ccc2ccccc2c1CNCCCCCCNCc1c(OCCCCCC)ccc2ccccc12.CS(=O)(=O)O`, the Inhibition in assay [1] is listed as 85%; in assay [2] it was 55%.

Consider `CCOC(=O)N1CCN(CCCCCNc2cc(C)nc(NC(=N)Nc3ccc(Cl)cc3)n2)CC1.Cl`, for which the Inhibition is recorded as 100% in assay [1] and 0% in assay [2].

Take `CCC(C(C)C)n1ccc2c3c(N)nc(N)nc3ccc21` (configuration not stated): the Inhibition in assay [1] and in assay [2] was 95% each time.

With `Cl.Clc1ccc(CNCCCCCCCNCc2ccc(Cl)c(Cl)c2)cc1Cl`, the Inhibition in assay [1] worked out at 99%; in assay [2] it was 49%.

On to `Cc1c(Cc2ccc(C(C)C)cc2)cnc2nc(N)nc(N)c12`, for which the figures for the Inhibition in assay [1] and in assay [2] were 97% and 0%, respectively.

In the case of `CN1CCN(c2ccc3[nH]c(-c4ccc5[nH]c(-c6ccc([N+](=O)[O-])c(N)c6)nc5c4)nc3c2)CC1`, the Inhibition in assay [1] and in assay [2] was 100% each time.

Consider `CN=C(N)c1ccc(NC(=O)C=Cc2ccc(C(=O)Nc3ccc(C(N)=NC)cc3)cc2)cc1.Cl`, for which the results for the Inhibition in assay [1] and in assay [2] were 97% and 100%, respectively.

On to `Nc1nc(Cc2ccc(Cl)cc2)nc(Cc2ccc(Cl)cc2)n1`, for which the results for the Inhibition in assay [1] and in assay [2] were 85% and 0%, respectively.

`C=CCOc1ccc(Cc2cnc(N)nc2N)cc1CCC`: the values for the Inhibition in assay [1] and in assay [2] were 93% and 0%, respectively.

For the compound `CC(C)c1ccc2c(c1)C(=O)c1ccc(C(=O)O)cc1S2(=O)=O`, the Inhibition in assay [1] came to 93%; in assay [2], 83%.

Consider `Cc1nc(C)c(-c2ccc(Oc3ccc(Cl)cc3)c(Cl)c2)c(O)c1Br`, for which the Inhibition came to 97% in assay [1] and 96% in assay [2].

As to `CC(=O)Oc1c(Cl)c(C)nc(C)c1-c1ccc(Oc2ccc(OC(F)(F)F)cc2)cc1`, the Inhibition is 97% in assay [1] and 98% in assay [2].

Turning to `Cl.FC(F)(F)c1ccc2c(NCCCNc3ccnc4cc(C(F)(F)F)ccc34)ccnc2c1`, the Inhibition in assay [1] and in assay [2] was 100% in each case.

Consider `Cc1nc2ccc(S(=O)(=O)Nc3ccc(C(=O)N[C@@H](CCC(=O)O)C(=O)O)cc3)cc2c(=O)[nH]1`, for which the Inhibition in assay [1] is reported as 94%; in assay [2], 2%.

Consider `CC(C)Cn1ccc2c3c(N)nc(N)nc3ccc21`, for which the Inhibition in assay [1] and in assay [2] was 96% throughout.

Take `Cc1[nH]c(C)c(-c2ccc(Oc3ccc(Cl)cc3)cc2)c(=O)c1Cl`: the Inhibition was determined as 91% in assay [1] and 16% in assay [2].

As for `COc1ccccc1-c1nc2c(ccc3nc(N)nc(N)c32)[nH]1`, the Inhibition was 100% in assay [1] and 93% in assay [2].

Consider `CCCCc1cc(Cc2cnc(N)nc2N)cc(OC)c1OC.Cl`, for which the results for the Inhibition in assay [1] and in assay [2] were 86% and 0%, respectively.

On to `COc1ccc2c(O)c(Br)c(C)nc2c1`, for which the Inhibition in assay [1] was 89%; in assay [2], 74%.

Take `Cl.Oc1c(CNC2CCCCC2)cc(Cl)c2ccccc12`: the Inhibition in assay [1] was found to be 98%; in assay [2], 100%.

`COc1ccc2c(c1CCNCCCCNCCc1c(OC)ccc3c1CCCC3)CCCC2.CS(=O)(=O)O`: the values for the Inhibition in assay [1] and in assay [2] were 100% and 25%, respectively.

For `Nc1nc(N)c2c(ccc3[nH]c(-c4ccccc4Cl)nc32)n1`, the Inhibition in assay [1] and in assay [2] was 100% in each case.

`Nc1nc(N)c2c(ccc3c2ccn3Cc2ccc3c(c2)OCO3)n1`: the Inhibition in assay [1] turned out to be 100%; in assay [2] it was 95%.

Regarding `CC(=O)Oc1c(Br)c(C)nc(C)c1-c1ccc(Oc2ccc(OC(F)(F)F)cc2)cc1`, the Inhibition was found to be 98% in assay [1] and 97% in assay [2].

In the case of `Cl.c1ccc2c(CNCCCN3CCN(CCCNCc4c5ccccc5cc5ccccc45)CC3)c3ccccc3cc2c1`, the Inhibition in assay [1] and in assay [2] was 100% each time.

For the compound `Nc1ncc(-c2ccc(S(=O)(=O)Nc3ccc(C(=O)N[C@@H](CCC(=O)O)C(=O)O)cc3)cc2)c(=O)[nH]1`, the Inhibition in assay [1] is listed as 99%; in assay [2], 0%.

For the compound `CCOc1cc(OCC)c2ccccc2c1CNCCCCCCNCc1c(OCC)cc(OCC)c2ccccc12.CS(=O)(=O)O`, the Inhibition in assay [1] came out at 100%; in assay [2], 89%.

For `CCOc1cc(Cc2cnc(N)nc2N)cc(Br)c1OC`, the Inhibition in assay [1] was found to be 83%; in assay [2] it was 3%.

As to `CCN(CC)c1ccc2nc(N)nc(N)c2c1.Cl`, the Inhibition is recorded as 93% in assay [1] and 0% in assay [2].

In the case of `Nc1nc(N)c2cc(Cc3ccccc3Cl)cnc2n1`, the Inhibition in assay [1] is 93%; in assay [2] it was 0%.

These data come from ChEMBL document CHEMBL1157539, “Thousands of chemical starting points for antimalarial lead identification” (Nature, 2010).
